This is a sample that favours compounds with a hit; in the whole collection about 4% have one here.
PAX8 reporter = PAX8 transcriptional activity inhibition; 360,000 tested, 1.2% active; RMG-I TPO-luciferase reporter, SteadyGlo, 24 h; AID 652154; inhibition, % at 12.6 µM;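 active means mean replicate inhibition at least 60% with every replicate also reaching 60%; inconclusive means only one of the two criteria is met; inactive means mean below 60% and not all replicates reaching 60%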;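 further: luciferase light reporting Pax8 driven TPO promoter activity; plate controls were median of neutral control wells for no effect and mitoxantrone controls for full effect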
Wnt bcat act = activates Wnt/beta-catenin signaling in a reporter cell assay. activator, plate reader. activation, % at 9.35 µM. 300,000 tested, 1.2% active; in the data active means activation above about 30%, passing the limit was not always enough; inconclusive means no clear call, values can overlap the other calls;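 further: 0% = neutral control wells and 100% = positive control wells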
esBAF inh = inhibitors of esBAF chromatin remodeling in mouse ES cells. Bmi1-luciferase knock-in reporter, 24 h; 100% = twice the neutral-well signal. reporter increase, % at 12.5 µM. 350,000 tested, 2% active. AID 602393; in the data active means activation above about 40%; inconclusive means no clear call, values can overlap the other calls;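 further: 0% = median of the plate's neutral control wells and 100% = double that signal; a rise in the Bmi1 reporter signal indicates esBAF inhibition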
MITF TRPM1 inh = MITF TRPM1 promoter inhibition in SK-MEL-5 cells | SK-MEL-5 TRPM1 promoter luciferase, 24 h | inhibition, % at 12.5 µM | AID 488899 | 330,000 tested, 0.83% active;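 active means mean inhibition across replicates of 60% or more, whatever share of single replicates reaches that level; inconclusive means some that reach 60%, reason not given; inactive means mean inhibition across replicates below 60%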
EWS-Fli block = inhibitors of EWS/Fli oncoprotein transcriptional activity; A673 NR0B1-luciferase reporter, viability-normalised; inhibition, % at 12.6 µM; 350,000 tested, 0.67% active; AID 651661;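 active means mean inhibition of at least 50% after viability correction, with every replicate also passing that limit; inconclusive means mean reaches 50% but only one of two replicates passes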;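 further: firefly luciferase signal divided by Alamar Blue viability fluorescence both relative to DMSO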
MITF TRPM1 HTS = activators of MITF-driven TRPM1 promoter activity in SK-MEL-5 cells. activation, % at 12.5 µM. SK-MEL-5 TRPM1-promoter luciferase, 24 h; % of positive control, neutral wells = 0. 300,000 tested, 0.75% active. AID 588334;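 active means mean activation of at least 80% with every replicate also reaching 80%; inconclusive means mean reaches 80% but some replicate falls short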;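 further: 0% = neutral control wells and 100% = parthenolide positive control wells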
Starred values were filed as active, the others as inactive; ? = inconclusive; . = not tested or not shown; ! = not active in a repeat.

SMILES	PAX8 reporter	Wnt bcat act	esBAF inh	MITF TRPM1 inh	EWS-Fli block	MITF TRPM1 HTS
CCc1nnc(NS(=O)(=O)c2ccc(NC(=O)c3cccc(Cl)c3)cc2)s1	3	-1	-12	-112	9	109*
O=C(Nc1ccc(C(F)(F)F)cc1)N1C[C@@H]2N[C@H](C1)C2c1ccc(-c2cccc(F)c2)cc1 (stereo partly specified)	88*	.	.	.	0	.
CCC(=O)Nc1nc2ccc3nc(C)sc3c2s1	-70	22	46*	-43	-47	44
CCOC(=O)c1ccc(NC(=O)Cn2nc(C)c3ccccc3c2=O)cc1	15	-1	6	16	-2	-17
O=C(C[C@@H]1C=C[C@@H](NC(=O)c2ccccc2)[C@H](CO)O1)NCc1ccncn1	-4	.	-4	.	2	.
COc1ccc(OCC(=O)N2CCCC2=O)c([N+](=O)[O-])c1	19	0	-5	0	-1	2
CC1(C)CC(=O)C2=C(C1)Nc1ccccc1NC2c1ccc(F)cc1 (stereo unspecified)	3	1	3	1	10	-2
O=C(Nc1ccccc1)C(=O)Nc1ccc2c(c1)N(C(=O)C1CC1)CCC2	-139	42*	.	-90	-26	92*
CCCC#Cc1ccc2c(c1)O[C@H](CN(C)C(=O)c1ccccn1)[C@H](C)CN([C@@H](C)CO)S2(=O)=O	.	.	3	.	2	.
COc1ccc(CN(C)C[C@H]2OCCCC[C@@H](C)Oc3ccc(NC(=O)Nc4ccc(C(F)(F)F)cc4)cc3C(=O)N([C@@H](C)CO)C[C@H]2C)cc1	?	.	3	.	69*	.
C[C@H](CO)N1C[C@H](C)[C@@H](CN(C)CC2CCOCC2)Oc2ncc(C#Cc3ccccc3)cc2C1=O	.	.	-4	.	-3	.
Cc1oc(-c2ccc(Cl)cc2)cc1C(=O)O	-55	23	56*	-44	-48	43
c1coc(CNc2nc3ccccc3s2)c1	-121	36*	28	-26	-21	29
COCCCN1C(=O)c2ccc(C(=O)Nc3cccc(OC)c3)cc2C1=O	.	.	35	-8	.	10
O=C(CSc1nnc(-c2ccc(F)cc2)c2ccccc12)Nc1ccccc1	-12	-10	.	-17	63*	15
O=C(COC(=O)c1ccccc1C(=O)c1ccc(Cl)c([N+](=O)[O-])c1)NC1CCCCCC1	15	-28	-86	100*	.	-99
C[C@H](CO)N1C[C@H](C)[C@H](CN(C)Cc2ccc(C(=O)Nc3ccccc3N)cc2)Oc2c(NS(=O)(=O)c3ccc(F)cc3)cccc2C1=O	24	.	.	.	-7	.
COc1cccc(C#Cc2c(C=O)n(C)c3ccccc23)c1	85*	-16	19	8	-17	-5
Cc1nnc(NC(=O)c2oc3ccccc3c2C)s1	-100	25	.	-22	-57	22
CC(C)Sc1nnc(NC(=O)c2ccc3c(c2)OCO3)s1	-57	0	37	-91	-99	88*
Cc1c(P(=S)(c2ccccc2)c2ccccc2)[n+]2ccccc2n1C/C=C/c1ccccc1	101*	-7	-35	.	21	.
C/C(=N\Nc1ccccn1)c1ccc(N2CCOCC2)cc1	-161	29	.	-51	-91	58
Cc1ccc(S(=O)(=O)N[C@H]2CC[C@@H](CCn3cc(C(C)C)nn3)O[C@@H]2CO)cc1	7	.	6	.	6	.
c1ccc(-c2ccccc2-c2nc(-c3ccncc3)no2)cc1	.	.	.	-15	.	16
CC(C)(C)N1CC(C(=O)Nc2ccc(S(=O)(=O)N3CCCCC3)cc2)CC1=O (stereo unspecified)	-14	-2	0	10	4	-8
SMILES	PAX8 reporter	Wnt bcat act	esBAF inh	MITF TRPM1 inh	EWS-Fli block	MITF TRPM1 HTS
O=[N+]([O-])CC(c1ccccc1)c1c[nH]c2ccccc12 (stereo unspecified)	31	-4	3	.	37	.
CN(C)S(=O)(=O)c1ccc(C(=O)NCCOc2ccccc2)cc1	-136	48*	.	-58	.	63
Cc1cccc(NC(=O)Nc2cccc(C#N)c2)n1	-231	8	50*	-41	-87	44
CCOc1ccccc1NC(=O)Nc1ccc2c(c1)OCO2	-24	7	.	-21	-46	22
Clc1ccccc1-c1nc(-c2ccncc2)no1	-119	49*!	13	-35	-27	36
C[C@H](CO)N1C[C@H](C)[C@H](CN(C)S(=O)(=O)c2ccc(F)cc2)Oc2ncc(C#Cc3ccc(F)cc3)cc2C1=O	.	.	.	.	11	.
CC1(Cc2ccc(OC(F)(F)F)cc2)C(=O)Nc2ccc(S(=O)(=O)NC3CCCCC3)cc21 (stereo unspecified)	90*	-3	-11	.	6	.
Cc1cc(C(=O)CN2C(=O)NC3(CCCCC3)C2=O)c(C)n1C	-26	5	14	-23	-9	29
COc1ccc(S(=O)(=O)N2CCC(C(=O)Nc3nccs3)CC2)cc1	.	-1	.	6	2	4
Cc1[nH]nc2nc(SCC(=O)NC3CCCCC3)n(-c3ccc(Br)cc3)c(=N)c12	109*	-11	-3	26	.	-25
COc1ccc2c3c([nH]c2c1)[C@@H](CO)N(C(=O)NC(C)C)CC31CN(C(=O)c2cccnc2)C1	.	.	.	.	6	.
C[C@@H]1CCCCO[C@H](CN(C)S(=O)(=O)c2ccc(Cl)cc2)[C@H](C)CN([C@@H](C)CO)C(=O)c2cc(NC(=O)CCC(F)(F)F)ccc2O1	8	.	4	.	-3	.
O=C(CSc1nnc(C2CC2)n1C1CC1)c1ccc(F)c(F)c1	-38	9	26	-15	-26	16
C[C@@H]1CCCCO[C@@H](CN(C)Cc2ccc(Cl)c(Cl)c2)[C@H](C)CN([C@H](C)CO)C(=O)c2cc(NS(C)(=O)=O)ccc2O1	11	.	-2	.	-13	.
Cc1ccc(C(=O)OCn2ncc(Cl)c(Cl)c2=O)cc1	.	.	-45	105*	.	-104
O=S1(=O)C=C(Sc2nnc(-c3ccccc3)o2)c2ccccc21	.	.	-79	96*	.	-95
CC(C)c1ccc(Nc2ncccc2C(=O)O)cc1	-90	17	60*	-40	-55	46
O=C(N/N=C\C=C\c1ccc([N+](=O)[O-])o1)c1cccs1	16	9	-1	83*	10	-81
N/C(=N\OC(=O)c1cccs1)c1cccnc1	-121	11	?	-49	-40	48
O=C(Cc1ccncc1)NCC[C@H]1CC[C@H](NC(=O)Nc2ccc(F)cc2)[C@@H](CO)O1	0	.	1	.	-5	.
CN(CCCS(=O)(=O)[O-])c1ccc(/C=C/c2ccc3ccccc3[n+]2C)cc1	5	-2	13	-5	-6	11
CO[C@H]1CN(C)C(=O)c2cc(NC(C)=O)ccc2OC[C@@H](C)N(Cc2cccnc2)C[C@@H]1C	-23	.	0	.	-2	.
